TDP43 rescue: TDP-43 toxicity inhibition in yeast; TDP-43 expressing yeast growth rescue, BacTiter-Glo, 24 h; Potency, µM (highest dose often 46.1 µM), for the others: top-dose growth rescue (activation), actives largely listed as activators; 410,000 tested, 1.8% active; AID 652104; note: % of control where 0% means no effect; nearly all actives have a fitted effect of over 50% in size
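Cell-based yeast growth screen: TDP-43 expression induced in galactose, inoculum OD600=0.02 after raffinose pregrowth to mid-log. Read-out BacTiter-Glo luminescence at 24 hr, 30 deg C; inhibition of toxicity seen as signal increase.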
FUS suppressor: FUS proteinopathy suppression in yeast. S. cerevisiae FUS-expressing, growth rescue, OD600, 24 h. Potency, µM (highest dose often 76.6 µM), usual class: activators. 390,000 tested, 0.24% active;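 note: plate controls were DMSO vehicle for no effect and reference control for full effect; nearly all actives have a fitted effect of over 55% in size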
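S. cerevisiae expressing FUS from galactose induction served as the toxicity model. Growth after 24hr at 30C, read as absorbance at 600 nm, indicates suppression of toxicity; compounds dosed at several concentrations.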
PTAP TSG101 blk: blocks PTAP/TSG101 interaction to inhibit HIV-1 budding; Potency, µM (highest dose often 115 µM), without a hit: at the highest dose activity change, negative = inhibition, usual class: inhibitors; Fluorescence polarization, FITC-PTAP peptide / Tsg101 binding; 340,000 tested, under 10 active; Q99816; active = well fitted inhibition curve with a large enough effect in the main read-out, with a control signal flat, not every such curve was filed as active; inconclusive = small, poorly fitted or top-dose-only effect, or effect the other way, or a change in a side signal; inactive = no such curve, though single readings can be large or run the other way; note: % of control where 0% means no effect
Target sequence (Q99816 whole entry, looked up): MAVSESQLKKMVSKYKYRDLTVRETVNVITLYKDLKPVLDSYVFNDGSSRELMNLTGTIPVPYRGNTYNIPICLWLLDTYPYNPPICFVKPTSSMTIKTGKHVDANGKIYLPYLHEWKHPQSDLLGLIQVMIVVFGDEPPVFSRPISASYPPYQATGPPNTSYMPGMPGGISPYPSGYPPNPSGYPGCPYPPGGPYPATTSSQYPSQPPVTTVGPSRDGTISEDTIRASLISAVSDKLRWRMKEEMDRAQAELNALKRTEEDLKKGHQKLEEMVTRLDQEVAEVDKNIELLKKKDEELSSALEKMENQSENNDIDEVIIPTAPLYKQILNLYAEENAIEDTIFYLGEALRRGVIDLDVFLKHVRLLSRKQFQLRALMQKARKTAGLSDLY
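Fluorescence polarization binding of Tsg101 binding domain (10 uM final) to FITC-labeled PTAP peptide (50 nM final) in HEPES pH 7.5 buffer with NaCl, Tween 20, EDTA, TCEP. Compounds added before peptide; binding 20 min at RT.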
Abeta rescue: restores growth of yeast expressing A-beta42 peptide; yeast expressing A-beta42, growth rescue, OD600, 48 h; response scale: 0% DMSO, 100% iron-clioquinol control; Potency, µM (doses to about 46.1 µM), actives largely listed as activators; 410,000 tested, 0.063% active; AID 1347071; note: nearly all actives have a fitted effect of over 55% in size
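Growth rescue measured by 600 nm absorbance after 48 h yeast culture at 30 C with compound. Values normalized between DMSO and an equimolar ferric chloride plus clioquinol control.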
aSyn rescue: rescues yeast growth from alpha-synuclein toxicity; Potency, µM (series often up to 46.1 µM), inactives show at the highest dose growth rescue (activation), usual class: activators; Yeast expressing alpha-synuclein, growth rescue, BacTiter-Glo, 24 h; 370,000 tested, 0.14% active; note: % of control where 0% means no effect; nearly all actives have a fitted effect of over 65% in size
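Readout is rescue of growth in alpha-synuclein-expressing yeast, so inhibitors of toxicity appear as activators. Growth after 24 hr at 30 deg C in galactose medium is quantified by luminescence.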
The depositor's hits bear a star; [ ] = dose if it differs, or a comment. A selection: hits, their analogues and other compounds. The true share with any hit is near 2.1%. Unless noted, calls come from the whole dose curve; as a rule, active = well fitted curve in the direction sought with a large enough effect; inconclusive = small, poorly fitted or top-dose-only effect, or another doubt; inactive = no such curve, though single readings can be large; an effect the other way counts as inactive or inconclusive. Potency is the fitted concentration of half-maximal effect.

Results for COc1ccc(NC(=O)c2ccc3[nH]c(C)cc(=O)c3c2)cc1 ?
TDP43 rescue: 22%[9.22 µM]; FUS suppressor: inactive; Abeta rescue: inactive

What do the screens show for `CCCCCCCCN1C(=O)[C@H](CC(=O)N2CCCC2)C[C@@]2(C(=O)OC)CCCCC=C12`?
TDP43 rescue: 14%; FUS suppressor: 6.3µM*; Abeta rescue: inconclusive; aSyn rescue: 25%

Results for S=c1[nH]nc(C2CCCCC2)n1/N=C/c1ccccc1Br ?
TDP43 rescue: inconclusive; FUS suppressor: inactive; PTAP TSG101 blk: 2%; Abeta rescue: inactive; aSyn rescue: -14%

Results for O=C(NC(=S)NNC(=O)c1cnccn1)c1ccc(Cl)cc1 ?
TDP43 rescue: 3.2µM*; FUS suppressor: inactive; PTAP TSG101 blk: -2%; Abeta rescue: inactive; aSyn rescue: 5µM*

How did Cc1ccc(C2OC(=O)c3ccccc32)cc1 (configuration not stated) do in these assays?
TDP43 rescue: 35µM*; PTAP TSG101 blk: -1%; Abeta rescue: inactive; aSyn rescue: 2%

What do the screens show for `CCOC(=O)c1ccc2nc(NC(=O)C(C)C)sc2c1`?
TDP43 rescue: 10µM*; FUS suppressor: inactive; PTAP TSG101 blk: -5%; Abeta rescue: inconclusive; aSyn rescue: -6%

How did CCCOc1ccc(CNC(=O)C(CC)n2nc(C)c3sc4ccccc4c3c2=O)cc1 (configuration not stated) do in these assays?
TDP43 rescue: -6%; FUS suppressor: inactive; Abeta rescue: inactive

What do the screens show for `COc1ccc(OC)c(NC(=O)CSc2cn(CC(=O)N3CCOCC3)c3ccccc23)c1`?
TDP43 rescue: 17%; FUS suppressor: inactive; Abeta rescue: inactive

Results for Cc1ccc(C2C=C(c3ccccc3OC(F)F)Nc3ncnn32)cc1 (configuration not stated) ?
TDP43 rescue: 13µM*; PTAP TSG101 blk: -8%; Abeta rescue: inactive; aSyn rescue: 12%

How did O=C(NCC1CCCO1)c1ccc(COc2ccc(Cl)cc2)cc1 (configuration not stated) do in these assays?
TDP43 rescue: -12%; FUS suppressor: inactive; PTAP TSG101 blk: -4%; Abeta rescue: inactive; aSyn rescue: 0%

What do the screens show for `CCOC(=O)c1c(-c2ccc(Br)cc2)csc1NC(=O)c1ccc(C(C)(C)C)cc1`?
TDP43 rescue: 24%; FUS suppressor: inactive; Abeta rescue: inactive

Results for CC(C)COC(=O)c1cccc2c1-c1ccccc1/C2=N\O ?
TDP43 rescue: inconclusive; FUS suppressor: inactive; PTAP TSG101 blk: -3%; Abeta rescue: inactive; aSyn rescue: -18%

How did COc1cc(/C=C/C(=O)c2ccccc2O)cc(OC)c1OC do in these assays?
TDP43 rescue: 16µM*; FUS suppressor: inactive; PTAP TSG101 blk: -4%; Abeta rescue: inactive; aSyn rescue: 13%

What do the screens show for `O=C1c2ccccc2C(=O)c2c1cccc2-n1nnc2ccccc21`?
TDP43 rescue: -14%; FUS suppressor: inactive; PTAP TSG101 blk: -1%; Abeta rescue: inactive; aSyn rescue: 2%

How did CN1/C(=C\C(=O)c2cncc(Br)c2)C(C)(C)c2ccccc21 do in these assays?
TDP43 rescue: 13µM*; FUS suppressor: inactive; PTAP TSG101 blk: 2%; Abeta rescue: inactive; aSyn rescue: 13%

How did CC(C)c1ccc(C2=CC(c3cccc(Cl)c3)n3c(nc4ccccc43)N2)cc1 (configuration not stated) do in these assays?
TDP43 rescue: 18µM*; FUS suppressor: inactive; Abeta rescue: inactive

Results for Cc1cc(NS(=O)(=O)c2ccc(Br)s2)no1 ?
TDP43 rescue: 10%; FUS suppressor: inactive; PTAP TSG101 blk: 0%; Abeta rescue: inactive; aSyn rescue: -1%

What do the screens show for `O=S1(=O)c2ccc(N3CCSCC3)cc2Oc2ccccc2CN1Cc1cn(Cc2cccc(C(F)(F)F)c2)nn1`?
FUS suppressor: inactive

What do the screens show for `FC(F)(F)c1nc(=S)c2ccccc2[nH]1`?
TDP43 rescue: 10µM*; FUS suppressor: inactive; PTAP TSG101 blk: -4%; Abeta rescue: inactive; aSyn rescue: -4%

What do the screens show for `OCCNc1nc(SCc2ccccc2)nc2sc3c(c12)CCC3`?
TDP43 rescue: 10µM*; PTAP TSG101 blk: 3%; Abeta rescue: inactive; aSyn rescue: -11%

What do the screens show for `CCC(=O)NC(=S)Nc1cccc(NC(=O)c2ccccc2Cl)c1`?
TDP43 rescue: 14µM*; FUS suppressor: inactive; PTAP TSG101 blk: -9%; Abeta rescue: inactive; aSyn rescue: -2%

How did COc1ccc(S(=O)(=O)NCC(c2ccco2)S(=O)(=O)c2ccc(C)cc2)cc1C (configuration not stated) do in these assays?
TDP43 rescue: inconclusive; FUS suppressor: inactive; Abeta rescue: inactive

Results for CCCN1CCN(CC2=C(C(=O)OCC)C(c3cccc(OC)c3OC)NC(=O)N2)CC1 (configuration not stated) ?
TDP43 rescue: 3%; FUS suppressor: inactive; Abeta rescue: inactive

How did O=C1C=C(c2cnc3ccccc3c2)C[C@@H](c2ccc3c(c2)OCO3)C1 do in these assays?
TDP43 rescue: 16µM*; FUS suppressor: inactive; PTAP TSG101 blk: -1%; Abeta rescue: inactive; aSyn rescue: 6%

How did O=[N+]([O-])c1ccccc1S(=O)(=O)NCc1ccccn1 do in these assays?
aSyn rescue: 1%

Results for O=C(Nc1nc2c(s1)CCCC2)c1ccc2ncsc2c1 ?
TDP43 rescue: 13µM*; FUS suppressor: inactive; PTAP TSG101 blk: -1%; Abeta rescue: inactive; aSyn rescue: -35%

Results for COc1cccc(C(=O)Nc2nnc(-c3ccc(F)cc3)o2)c1 ?
TDP43 rescue: 7.1µM*; FUS suppressor: inactive; PTAP TSG101 blk: -1%; Abeta rescue: inconclusive; aSyn rescue: 10µM*

How did CCCCN=C1NN=C(c2ccc(C)c(C)c2)CS1 do in these assays?
TDP43 rescue: 14µM*; FUS suppressor: inactive; PTAP TSG101 blk: 0%; Abeta rescue: inactive; aSyn rescue: -3%

How did Cn1c(/C=C/c2ccc(Br)cc2)c([N+](=O)[O-])c(=O)n(C)c1=O do in these assays?
TDP43 rescue: 20µM*; FUS suppressor: inactive; PTAP TSG101 blk: 0%; Abeta rescue: inactive; aSyn rescue: 0%

What do the screens show for `Cn1c(=O)c2[nH]c(SCC(=O)N3CCN(c4cccc(C(F)(F)F)c4)CC3)nc2n(C)c1=O`?
FUS suppressor: inactive
